# Assay results published in publication PMC7862700, “An all-to-all approach to the identification of sequence-specific readers for epigenetic DNA modifications on cytosine”.
# Experiments:
# Assay in all cases: DAPPL (digital affinity profiling via proximity ligation, sequencing); 10 mM Tris-HCl pH 7.5, 50 mM NaCl, 1 mM DTT, 4% glycerol, room temperature, 30 min; GST-TFs on glutathione beads, 16-mer random dsDNA library, 0.1% formaldehyde crosslink after washing; high values mean tight binding
# [1] = target: T1, FEV (Homo sapiens, UniProt Q99581 1-238); conditions: protein: recombinant; tags: N-terminal GST; dsDNA, one strand shown
# T1 sequence: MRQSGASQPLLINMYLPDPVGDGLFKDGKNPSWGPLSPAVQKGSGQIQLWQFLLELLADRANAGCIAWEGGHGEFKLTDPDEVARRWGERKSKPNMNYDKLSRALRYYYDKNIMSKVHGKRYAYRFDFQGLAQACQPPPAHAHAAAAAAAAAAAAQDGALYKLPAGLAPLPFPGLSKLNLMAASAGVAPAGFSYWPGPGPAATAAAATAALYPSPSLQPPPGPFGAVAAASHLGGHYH
# How it was run: (§1)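 Each value of binding signal is a hexamer's read frequency for a factor divided by the same hexamer's frequency in the tag-only sample. Barcoded, bead-captured GST fusions of human transcription factors made in yeast were pooled with that sample and incubated with 200 nmole of a random double-stranded 16-mer DNA library in Tris/NaCl/DTT/glycerol buffer at room temperature for 30 min. Washing, 0.1% formaldehyde crosslinking, proximity ligation, PCR and Illumina NextSeq500 sequencing followed.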
# [2] = target: ETV5 (Homo sapiens, UniProt P41161 1-510); conditions: protein: recombinant; tags: N-terminal GST; dsDNA, one strand shown
# ETV5, sequence (P41161 whole entry): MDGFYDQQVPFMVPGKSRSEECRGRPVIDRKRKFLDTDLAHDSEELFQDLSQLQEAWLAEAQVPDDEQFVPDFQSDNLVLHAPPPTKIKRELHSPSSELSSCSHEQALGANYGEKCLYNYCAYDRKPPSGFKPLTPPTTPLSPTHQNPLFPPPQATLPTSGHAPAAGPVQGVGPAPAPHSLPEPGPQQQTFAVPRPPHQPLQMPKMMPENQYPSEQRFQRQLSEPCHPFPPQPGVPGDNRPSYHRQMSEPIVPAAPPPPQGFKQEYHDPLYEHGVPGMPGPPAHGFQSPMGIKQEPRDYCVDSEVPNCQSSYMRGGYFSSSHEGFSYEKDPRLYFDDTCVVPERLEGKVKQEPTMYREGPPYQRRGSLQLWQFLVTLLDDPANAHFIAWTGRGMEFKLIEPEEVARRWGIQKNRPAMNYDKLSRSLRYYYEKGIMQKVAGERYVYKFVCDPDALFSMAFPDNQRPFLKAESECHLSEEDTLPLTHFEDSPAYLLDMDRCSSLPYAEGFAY
# How it was run: as §1
# [3] = target: HSF1 (Homo sapiens, UniProt Q00613 1-529); conditions: protein: recombinant; tags: N-terminal GST; chain copies: 3; dsDNA, one strand shown
# HSF1, sequence (Q00613 whole entry): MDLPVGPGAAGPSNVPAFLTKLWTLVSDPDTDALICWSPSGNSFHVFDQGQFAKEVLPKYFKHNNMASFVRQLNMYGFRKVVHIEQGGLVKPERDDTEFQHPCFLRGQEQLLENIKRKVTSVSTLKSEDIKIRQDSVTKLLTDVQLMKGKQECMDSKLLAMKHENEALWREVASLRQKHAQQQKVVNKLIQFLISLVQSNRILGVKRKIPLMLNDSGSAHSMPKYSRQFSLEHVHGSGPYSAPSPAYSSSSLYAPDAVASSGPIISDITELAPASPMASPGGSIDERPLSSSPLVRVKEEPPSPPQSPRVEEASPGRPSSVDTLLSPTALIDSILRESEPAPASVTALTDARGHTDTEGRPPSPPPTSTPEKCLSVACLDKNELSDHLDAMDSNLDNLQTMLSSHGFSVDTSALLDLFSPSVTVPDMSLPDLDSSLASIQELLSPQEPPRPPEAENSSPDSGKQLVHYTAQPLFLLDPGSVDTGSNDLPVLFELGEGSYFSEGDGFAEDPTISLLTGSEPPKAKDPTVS
# How it was run: as §1
# [4] = target: T2, SPIC (Homo sapiens, UniProt Q8N5J4 1-248); conditions: protein: recombinant; tags: N-terminal GST; dsDNA, one strand shown
# T2 sequence: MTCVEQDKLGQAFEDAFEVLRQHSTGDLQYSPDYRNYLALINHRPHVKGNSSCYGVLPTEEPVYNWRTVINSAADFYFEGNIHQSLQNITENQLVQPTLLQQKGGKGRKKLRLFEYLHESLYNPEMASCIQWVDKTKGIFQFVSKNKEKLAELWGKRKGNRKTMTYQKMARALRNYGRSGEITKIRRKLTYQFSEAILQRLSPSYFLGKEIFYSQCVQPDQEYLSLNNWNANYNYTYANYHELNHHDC
# How it was run: as §1
# [5] = target: ELF4 (Homo sapiens, UniProt Q99607 1-663); conditions: protein: recombinant; tags: N-terminal GST; dsDNA, one strand shown
# ELF4, sequence (Q99607 whole entry): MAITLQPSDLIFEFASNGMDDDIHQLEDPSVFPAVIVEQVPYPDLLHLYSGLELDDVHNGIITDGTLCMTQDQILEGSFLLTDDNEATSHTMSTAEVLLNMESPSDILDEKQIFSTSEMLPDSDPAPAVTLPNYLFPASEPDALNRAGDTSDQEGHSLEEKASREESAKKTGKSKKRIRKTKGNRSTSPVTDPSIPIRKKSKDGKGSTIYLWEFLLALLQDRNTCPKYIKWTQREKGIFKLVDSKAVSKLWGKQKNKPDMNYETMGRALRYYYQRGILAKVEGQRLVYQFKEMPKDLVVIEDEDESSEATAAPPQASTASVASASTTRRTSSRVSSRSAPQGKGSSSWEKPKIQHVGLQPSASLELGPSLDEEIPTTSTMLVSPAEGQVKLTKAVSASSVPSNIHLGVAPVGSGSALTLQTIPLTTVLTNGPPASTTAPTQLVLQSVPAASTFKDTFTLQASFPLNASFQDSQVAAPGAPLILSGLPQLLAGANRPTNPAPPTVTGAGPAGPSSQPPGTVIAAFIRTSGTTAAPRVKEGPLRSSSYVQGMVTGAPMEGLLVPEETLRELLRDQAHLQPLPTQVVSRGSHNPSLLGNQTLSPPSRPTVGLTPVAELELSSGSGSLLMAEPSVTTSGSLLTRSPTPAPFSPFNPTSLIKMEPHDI
# How it was run: as §1
# [6] = target: T3, ELK4 (Homo sapiens, UniProt P28324-2 1-405); conditions: protein: recombinant; tags: N-terminal GST; dsDNA, one strand shown
# T3 sequence: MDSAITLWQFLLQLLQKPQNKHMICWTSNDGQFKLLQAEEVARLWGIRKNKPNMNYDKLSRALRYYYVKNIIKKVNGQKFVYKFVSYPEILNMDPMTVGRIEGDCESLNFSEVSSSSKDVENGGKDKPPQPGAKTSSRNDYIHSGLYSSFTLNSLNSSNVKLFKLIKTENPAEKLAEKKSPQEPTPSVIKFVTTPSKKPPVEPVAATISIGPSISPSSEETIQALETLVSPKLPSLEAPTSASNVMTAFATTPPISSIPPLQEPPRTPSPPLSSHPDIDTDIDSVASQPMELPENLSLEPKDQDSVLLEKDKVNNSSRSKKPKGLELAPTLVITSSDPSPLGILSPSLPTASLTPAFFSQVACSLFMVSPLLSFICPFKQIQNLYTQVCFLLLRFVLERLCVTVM
# How it was run: as §1
# [7] = target: T4, ETV2 (Homo sapiens, UniProt O00321 1-342); conditions: protein: recombinant; tags: N-terminal GST; dsDNA, one strand shown
# T4 sequence: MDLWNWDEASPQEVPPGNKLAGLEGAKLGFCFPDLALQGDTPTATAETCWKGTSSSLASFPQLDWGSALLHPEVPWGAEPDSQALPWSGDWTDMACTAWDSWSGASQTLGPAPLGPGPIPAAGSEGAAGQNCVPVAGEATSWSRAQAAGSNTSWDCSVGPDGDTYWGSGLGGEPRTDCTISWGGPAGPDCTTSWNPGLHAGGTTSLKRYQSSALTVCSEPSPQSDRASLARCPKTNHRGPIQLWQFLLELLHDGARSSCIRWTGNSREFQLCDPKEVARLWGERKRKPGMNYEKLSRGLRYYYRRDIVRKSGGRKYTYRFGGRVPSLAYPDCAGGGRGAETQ
# How it was run: as §1
# [8] = target: T5, ELF3 (Homo sapiens, UniProt P78545 1-371); conditions: protein: recombinant; tags: N-terminal GST; dsDNA, one strand shown
# T5 sequence: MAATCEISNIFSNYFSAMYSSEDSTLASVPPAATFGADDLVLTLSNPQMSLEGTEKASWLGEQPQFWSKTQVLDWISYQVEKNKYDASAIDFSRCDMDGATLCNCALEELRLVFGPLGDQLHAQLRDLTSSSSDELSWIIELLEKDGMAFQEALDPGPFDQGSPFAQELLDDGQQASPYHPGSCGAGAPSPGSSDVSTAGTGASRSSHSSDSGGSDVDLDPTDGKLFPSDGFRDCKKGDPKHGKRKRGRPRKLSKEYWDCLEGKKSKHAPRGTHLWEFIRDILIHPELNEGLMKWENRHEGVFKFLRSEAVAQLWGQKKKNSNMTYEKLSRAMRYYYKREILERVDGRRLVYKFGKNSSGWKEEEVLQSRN
# How it was run: as §1
# [9] = target: CRX (Homo sapiens, UniProt O43186 1-299); conditions: protein: recombinant; tags: N-terminal GST; dsDNA, one strand shown
# CRX, sequence (O43186 whole entry): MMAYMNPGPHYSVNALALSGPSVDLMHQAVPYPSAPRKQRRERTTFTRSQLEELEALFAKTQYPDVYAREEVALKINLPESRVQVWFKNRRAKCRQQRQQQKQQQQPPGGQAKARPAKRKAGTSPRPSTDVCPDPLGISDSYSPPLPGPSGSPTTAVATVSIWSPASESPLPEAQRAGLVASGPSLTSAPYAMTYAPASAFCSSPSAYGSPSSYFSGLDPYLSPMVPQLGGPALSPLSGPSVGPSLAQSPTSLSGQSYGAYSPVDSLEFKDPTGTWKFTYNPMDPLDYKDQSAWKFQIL
# How it was run: as §1
# [10] = target: ETV1 (Homo sapiens, UniProt P50549 1-477); conditions: protein: recombinant; tags: N-terminal GST; dsDNA, one strand shown
# ETV1, sequence (P50549 whole entry): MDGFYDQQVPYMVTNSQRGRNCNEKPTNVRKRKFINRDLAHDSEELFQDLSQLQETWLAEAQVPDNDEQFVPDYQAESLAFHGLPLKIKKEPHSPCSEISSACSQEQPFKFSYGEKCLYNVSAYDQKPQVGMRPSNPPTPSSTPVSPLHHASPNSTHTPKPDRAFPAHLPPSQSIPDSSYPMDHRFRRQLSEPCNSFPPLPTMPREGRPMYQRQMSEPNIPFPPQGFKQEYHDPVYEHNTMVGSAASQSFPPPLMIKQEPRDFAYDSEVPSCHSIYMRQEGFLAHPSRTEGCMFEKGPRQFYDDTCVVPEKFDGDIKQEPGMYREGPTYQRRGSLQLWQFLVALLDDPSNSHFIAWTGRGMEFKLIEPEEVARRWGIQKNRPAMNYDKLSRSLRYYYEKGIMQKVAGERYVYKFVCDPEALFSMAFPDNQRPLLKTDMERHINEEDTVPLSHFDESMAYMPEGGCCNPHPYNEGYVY
# How it was run: as §1
# [11] = target: T6, ERF (Homo sapiens, UniProt P50548 1-548); conditions: protein: recombinant; tags: N-terminal GST; dsDNA, one strand shown
# T6 sequence: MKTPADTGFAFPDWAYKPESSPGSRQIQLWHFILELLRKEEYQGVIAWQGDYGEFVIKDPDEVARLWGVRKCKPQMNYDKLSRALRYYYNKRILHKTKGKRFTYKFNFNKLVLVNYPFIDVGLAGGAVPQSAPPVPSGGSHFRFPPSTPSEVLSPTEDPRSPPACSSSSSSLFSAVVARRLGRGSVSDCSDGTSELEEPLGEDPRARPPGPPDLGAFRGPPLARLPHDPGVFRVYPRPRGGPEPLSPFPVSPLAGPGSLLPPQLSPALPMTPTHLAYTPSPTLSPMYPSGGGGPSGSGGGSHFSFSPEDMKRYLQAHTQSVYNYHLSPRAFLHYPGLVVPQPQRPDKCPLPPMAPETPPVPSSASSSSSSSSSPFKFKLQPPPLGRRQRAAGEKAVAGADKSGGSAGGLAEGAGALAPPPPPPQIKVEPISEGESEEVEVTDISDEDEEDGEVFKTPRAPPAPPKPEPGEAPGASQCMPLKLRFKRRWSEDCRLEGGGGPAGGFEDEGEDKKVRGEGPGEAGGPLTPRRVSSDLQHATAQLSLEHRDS
# How it was run: as §1
# [12] = target: T7, ETV3L (Homo sapiens, UniProt Q6ZN32 1-361); conditions: protein: recombinant; tags: N-terminal GST; dsDNA, one strand shown
# T7 sequence: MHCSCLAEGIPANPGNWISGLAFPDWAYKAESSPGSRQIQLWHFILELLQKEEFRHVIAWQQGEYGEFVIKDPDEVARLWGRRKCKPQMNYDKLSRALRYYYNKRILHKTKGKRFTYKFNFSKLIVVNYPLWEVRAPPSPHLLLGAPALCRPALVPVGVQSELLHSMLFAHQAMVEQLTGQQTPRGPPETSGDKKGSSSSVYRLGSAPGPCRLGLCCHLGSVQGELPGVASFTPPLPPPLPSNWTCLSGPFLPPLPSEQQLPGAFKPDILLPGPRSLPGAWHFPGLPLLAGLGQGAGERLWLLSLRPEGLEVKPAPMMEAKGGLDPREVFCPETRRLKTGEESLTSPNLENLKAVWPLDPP
# How it was run: as §1
# [13] = target: T8, ETS2 (Homo sapiens, UniProt P15036 1-469); conditions: protein: recombinant; tags: N-terminal GST; dsDNA, one strand shown
# T8 sequence: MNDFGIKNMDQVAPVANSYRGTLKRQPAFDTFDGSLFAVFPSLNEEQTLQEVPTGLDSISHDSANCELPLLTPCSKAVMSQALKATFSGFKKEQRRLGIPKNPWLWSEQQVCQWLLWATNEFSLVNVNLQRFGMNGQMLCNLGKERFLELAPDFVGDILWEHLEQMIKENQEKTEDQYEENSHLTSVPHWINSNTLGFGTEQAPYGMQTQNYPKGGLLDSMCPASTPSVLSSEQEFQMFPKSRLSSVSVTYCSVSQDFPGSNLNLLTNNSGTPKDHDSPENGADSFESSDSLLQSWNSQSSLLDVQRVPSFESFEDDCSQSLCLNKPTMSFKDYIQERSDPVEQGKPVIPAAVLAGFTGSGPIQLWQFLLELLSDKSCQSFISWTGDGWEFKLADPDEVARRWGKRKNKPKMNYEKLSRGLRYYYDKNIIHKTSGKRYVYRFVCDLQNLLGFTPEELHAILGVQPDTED
# How it was run: as §1
# [14] = target: T9, SPDEF (Homo sapiens, UniProt O95238 1-335); conditions: protein: recombinant; tags: N-terminal GST; dsDNA, one strand shown
# T9 sequence: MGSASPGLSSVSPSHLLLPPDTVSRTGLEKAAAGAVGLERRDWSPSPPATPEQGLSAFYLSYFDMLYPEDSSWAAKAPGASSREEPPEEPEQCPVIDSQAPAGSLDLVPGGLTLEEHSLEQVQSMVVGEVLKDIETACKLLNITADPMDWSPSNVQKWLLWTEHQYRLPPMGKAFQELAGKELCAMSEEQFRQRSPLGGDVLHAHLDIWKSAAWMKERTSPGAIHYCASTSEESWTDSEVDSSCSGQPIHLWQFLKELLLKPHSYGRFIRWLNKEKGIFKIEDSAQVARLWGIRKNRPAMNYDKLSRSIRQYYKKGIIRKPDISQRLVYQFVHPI
# How it was run: as §1
# [15] = target: T10, ETV7 (Homo sapiens, UniProt Q9Y603 1-341); conditions: protein: recombinant; tags: N-terminal GST; dsDNA, one strand shown
# T10 sequence: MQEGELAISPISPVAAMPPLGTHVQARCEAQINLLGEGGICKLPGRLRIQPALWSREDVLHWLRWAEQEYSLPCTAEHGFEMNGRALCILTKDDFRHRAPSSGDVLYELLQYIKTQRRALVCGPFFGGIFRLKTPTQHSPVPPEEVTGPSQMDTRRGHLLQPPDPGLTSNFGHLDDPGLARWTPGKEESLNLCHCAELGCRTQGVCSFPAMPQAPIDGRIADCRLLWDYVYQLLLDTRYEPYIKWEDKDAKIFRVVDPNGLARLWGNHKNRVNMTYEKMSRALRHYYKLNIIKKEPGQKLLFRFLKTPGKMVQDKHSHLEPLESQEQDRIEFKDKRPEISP
# How it was run: as §1
# [16] = target: T11, ELF5 (Homo sapiens, UniProt Q9UKW6-2 1-255); conditions: protein: recombinant; tags: N-terminal GST; dsDNA, one strand shown
# T11 sequence: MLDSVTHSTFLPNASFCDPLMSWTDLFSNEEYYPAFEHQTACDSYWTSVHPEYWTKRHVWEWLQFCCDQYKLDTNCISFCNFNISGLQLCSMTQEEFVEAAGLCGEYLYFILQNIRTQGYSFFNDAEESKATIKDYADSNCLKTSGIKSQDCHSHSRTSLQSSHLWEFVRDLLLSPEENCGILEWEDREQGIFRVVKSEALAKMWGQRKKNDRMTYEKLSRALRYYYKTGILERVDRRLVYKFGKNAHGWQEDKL
# How it was run: as §1
# [17] = target: T12, ETV3 (Homo sapiens, UniProt P41162-2 1-143); conditions: protein: recombinant; tags: N-terminal GST; dsDNA, one strand shown
# T12 sequence: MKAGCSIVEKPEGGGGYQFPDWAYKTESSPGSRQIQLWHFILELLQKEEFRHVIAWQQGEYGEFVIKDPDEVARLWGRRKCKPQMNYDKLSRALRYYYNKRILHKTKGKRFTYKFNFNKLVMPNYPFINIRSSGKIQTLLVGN
# How it was run: as §1
# [18] = target: ETV6 (Homo sapiens, UniProt P41212 1-452); conditions: protein: recombinant; tags: N-terminal GST; dsDNA, one strand shown
# ETV6, sequence (P41212 whole entry): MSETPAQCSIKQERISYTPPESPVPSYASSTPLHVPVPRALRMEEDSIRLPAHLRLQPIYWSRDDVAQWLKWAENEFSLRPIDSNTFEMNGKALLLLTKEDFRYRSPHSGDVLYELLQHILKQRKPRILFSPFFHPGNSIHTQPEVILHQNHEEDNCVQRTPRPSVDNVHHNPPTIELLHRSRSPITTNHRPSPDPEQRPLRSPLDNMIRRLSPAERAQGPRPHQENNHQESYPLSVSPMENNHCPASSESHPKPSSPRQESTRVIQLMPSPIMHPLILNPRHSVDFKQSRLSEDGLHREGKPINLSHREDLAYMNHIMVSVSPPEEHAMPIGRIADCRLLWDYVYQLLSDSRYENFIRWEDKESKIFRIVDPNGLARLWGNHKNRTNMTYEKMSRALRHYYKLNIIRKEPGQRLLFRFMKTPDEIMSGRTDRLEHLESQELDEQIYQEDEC
# How it was run: as §1
sequence,measurement,setting,value
AGCAAT,binding signal,[1],"1.08 fold enrichment (6-mer frequency, TF over GST control)"
same,binding signal,[2],"1.14 fold enrichment (6-mer frequency, TF over GST control)"
same,binding signal,[3],"1.1 fold enrichment (6-mer frequency, TF over GST control)"
same,binding signal,[4],"1.05 fold enrichment (6-mer frequency, TF over GST control)"
same,binding signal,[5],"1.2 fold enrichment (6-mer frequency, TF over GST control)"
same,binding signal,[6],"1.14 fold enrichment (6-mer frequency, TF over GST control)"
same,binding signal,[7],"1.14 fold enrichment (6-mer frequency, TF over GST control)"
same,binding signal,[8],"1.13 fold enrichment (6-mer frequency, TF over GST control)"
same,binding signal,[9],"1.06 fold enrichment (6-mer frequency, TF over GST control)"
same,binding signal,[10],"1.09 fold enrichment (6-mer frequency, TF over GST control)"
same,binding signal,[11],"1.1 fold enrichment (6-mer frequency, TF over GST control)"
same,binding signal,[12],"1.03 fold enrichment (6-mer frequency, TF over GST control)"
same,binding signal,[13],"1.1 fold enrichment (6-mer frequency, TF over GST control)"
same,binding signal,[14],"1.04 fold enrichment (6-mer frequency, TF over GST control)"
same,binding signal,[15],"1.25 fold enrichment (6-mer frequency, TF over GST control)"
same,binding signal,[16],"1.08 fold enrichment (6-mer frequency, TF over GST control)"
same,binding signal,[17],"1.18 fold enrichment (6-mer frequency, TF over GST control)"
same,binding signal,[18],"1.14 fold enrichment (6-mer frequency, TF over GST control)"
